This is part of a sample that, as a whole, favours compounds with a hit. Of some 83,000 tested, about 20% had one in any assay.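 Note: values are percent growth. 100 is the growth of untreated cells, values between 100 and 0 indicate rising inhibition; between -100 and 0 indicates cell death.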 Calls of active or inactive are those of the source. Rule for the calls: active = growth percent below 10; inactive = the rest.
Legend:
Test in all cases: NCI-60 one-dose screen, 48 h (100 = growth as untreated, 0 = no growth, -100 = all killed)
Conditions in all cases: 10 µM unless noted
[1] = tested on: NCI-H23 lung
[2] = tested on: NCI-H226 lung
[3] = tested on: NCI-H322M lung
[4] = tested on: HOP-62 NSCLC
[5] = tested on: NCI-H460 lung
[6] = tested on: HOP-92 NSCLC
[7] = tested on: NCI-H522 lung
[8] = tested on: A549/ATCC NSCLC
[9] = tested on: 786-0 renal
[10] = tested on: COLO 205 colon
[11] = tested on: DU-145 prostate
[12] = tested on: K-562 leukemia
[13] = tested on: MALME-3M melanoma
[14] = tested on: MDA-MB-231 breast
[15] = tested on: RXF 393 renal
[16] = tested on: SF-268 CNS
[17] = tested on: SF-295 CNS
[18] = tested on: SF-539 CNS
[19] = tested on: UACC-257 melanoma
[20] = tested on: M14 melanoma

Measured: growth

NS(=O)(=O)c1ccc(N=Nc2c(O)n(CC(=O)Nc3ccccc3)c3ccccc23)cc1
active: [1] -19.1% | [5] 4.09% | [8] 0.913% | [9] 1.52% | [14] -9.74% | [18] -27.2%
inactive: [2] 25.3% | [3] 52% | [4] 10.8% | [6] 77.3% | [7] 31.6% | [10] 27.6% | [11] 21.2% | [12] 14.7% | [13] 20.7% | [15] 48.9% | [16] 75.3% | [17] 13.3% | [19] 61.5% | [20] 11.2%

COc1ccc(NC(=O)[C@H](CO)NC(=O)OC(C)(C)C)cc1C(=O)Nc1cccc(C2CC(=O)c3c(cc(OC)c(OC)c3OC)O2)c1 (stereo not given in full)
inactive: [1] 50.7% | [2] 48.1% | [3] 81.1% | [4] 83% | [5] 55.3% | [6] 81.9% | [7] 31.4% | [8] 68.8% | [9] 68.3% | [10] 77.2% | [11] 58.4% | [12] 28.4% | [13] 61.4% | [14] 41.9% | [15] 53% | [16] 65.1% | [17] 69.1% | [18] 79.1% | [19] 75.3% | [20] 66%

COc1cc(C2CC(c3cc(OC)c(OC)c(OC)c3)=NN2C(C)=O)ccc1OCc1ccc(F)cc1 (stereo not given)
inactive: [1] 56.7% | [2] 49.8% | [3] 66.1% | [4] 74.2% | [5] 49% | [6] 17.3% | [7] 42.1% | [8] 50.8% | [9] 57.8% | [10] 58.5% | [11] 70.6% | [12] 28% | [13] 81.8% | [14] 61% | [15] 73.7% | [16] 72% | [17] 37.7% | [18] 61.9% | [19] 68.6% | [20] 59.9%

COc1cc2c(c(OC)c1OC)C(=O)CC(c1cccc(NC(=O)c3cc([N+](=O)[O-])ccc3Cl)c1)O2 (stereo not given)
active: [7] -27.1% | [11] 5.58% | [14] 6.08% | [15] -6.08% | [20] 0.0604%
inactive: [1] 20.1% | [2] 25.3% | [3] 55.7% | [4] 43% | [5] 30.8% | [6] 36.3% | [8] 35.6% | [9] 25.1% | [10] 37.1% | [12] 19.5% | [13] 51.9% | [16] 42.2% | [17] 49.8% | [18] 22.2% | [19] 39.9%

Cn1cc(-c2nc(N)nnc2-c2c[nH]c3ccc(Br)cc23)c2cccnc21
inactive: [1] 65.5% | [2] 87.1% | [3] 63.3% | [4] 53.2% | [5] 32.8% | [6] 94.1% | [7] 31.8% | [8] 56.7% | [9] 37.1% | [10] 44.5% | [11] 59.7% | [12] 24.5% | [13] 57% | [14] 63.1% | [15] 63.9% | [16] 66.7% | [17] 18.1% | [18] 20.1% | [19] 81.3% | [20] 33.9%

Cc1ccc(C(=O)CSc2nc3ccc(C)cc3c(=O)n2-c2ccc(F)cc2)cc1
active: [4] 7.49% | [6] -0.0399% | [9] -3.55%
inactive: [1] 56.8% | [2] 15% | [3] 60% | [5] 32.7% | [7] 63.8% | [8] 57.6% | [10] 84% | [11] 80.9% | [12] 92.7% | [13] 79.6% | [14] 21.3% | [15] 30.5% | [16] 45.5% | [17] 28% | [18] 40.2% | [19] 85.9% | [20] 79.7%

COc1ccc(C(SCCNCc2cc(N(C)C)ccn2)(c2ccccc2)c2ccccc2)cc1
inactive: [2] 15.1% | [3] 27.5% | [4] 10.9% | [8] 10.1% | [16] 22.1%
active: [1] -10.7% | [5] -58.6% | [6] -16.5% | [7] -20.6% | [9] -23.1% | [10] -78% | [11] 7.05% | [12] -28.5% | [13] -91.4% | [14] -33.4% | [15] -21.4% | [17] -58.8% | [18] -93% | [19] -20.9% | [20] -46.3%

CN(C)CCCNC(=O)c1cc(NC(=O)c2cc(NC(=O)c3ccc(/C=C/c4ccccc4)cc3)cn2C)cn1C
inactive: [1] 43.9% | [2] 50.3% | [3] 73.4% | [4] 74.1% | [5] 19.5% | [8] 35.7% | [9] 42.3% | [10] 32% | [11] 57.1% | [13] 35% | [14] 65.6% | [15] 25% | [16] 48.9% | [17] 35.2% | [18] 32.7% | [19] 54.2% | [20] 48.1%
active: [6] -1.72% | [7] -16.4% | [12] -41%

Reference: PubChem BioAssay (NCI)
